Bioassay records from PubChem.
Rows were chosen to be rich in hits. Some 5.8% of all compounds tested hit in one or more screens of this group.
SW480 rerep = induces DNA re-replication in SW480 colon adenocarcinoma cells; AID 624297; SW480 DNA re-replication, Hoechst DNA content imaging, 48 h; Potency, µM (top dose mostly 46.1 µM), inactives show at the highest dose re-replication activation, hits mostly activators; actives 1.8% (n = 340,000); note: % of control where 0% means no effect; nearly all actives have a fitted effect of over 55% in size
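Quantitative HTS format with DMSO vehicle controls; 48 hr drug incubation at 37 C, then 40 min Hoechst staining and scanning imager measurement at 405 nm excitation.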
ALOX12 inh = blocks human arachidonate 12S-lipoxygenase. purified 12hLO, xylenol orange hydroperoxide absorbance. AID 1671190. Potency, µM (top dose mostly 108 µM), for inactives: at the highest dose activity change, negative = inhibition, hits mostly inhibitors. actives 1.1% (n = 580,000); note: % is set by controls: 0 for no effect and ±100 for the full control effect
Target sequence (P18054 whole entry, looked up): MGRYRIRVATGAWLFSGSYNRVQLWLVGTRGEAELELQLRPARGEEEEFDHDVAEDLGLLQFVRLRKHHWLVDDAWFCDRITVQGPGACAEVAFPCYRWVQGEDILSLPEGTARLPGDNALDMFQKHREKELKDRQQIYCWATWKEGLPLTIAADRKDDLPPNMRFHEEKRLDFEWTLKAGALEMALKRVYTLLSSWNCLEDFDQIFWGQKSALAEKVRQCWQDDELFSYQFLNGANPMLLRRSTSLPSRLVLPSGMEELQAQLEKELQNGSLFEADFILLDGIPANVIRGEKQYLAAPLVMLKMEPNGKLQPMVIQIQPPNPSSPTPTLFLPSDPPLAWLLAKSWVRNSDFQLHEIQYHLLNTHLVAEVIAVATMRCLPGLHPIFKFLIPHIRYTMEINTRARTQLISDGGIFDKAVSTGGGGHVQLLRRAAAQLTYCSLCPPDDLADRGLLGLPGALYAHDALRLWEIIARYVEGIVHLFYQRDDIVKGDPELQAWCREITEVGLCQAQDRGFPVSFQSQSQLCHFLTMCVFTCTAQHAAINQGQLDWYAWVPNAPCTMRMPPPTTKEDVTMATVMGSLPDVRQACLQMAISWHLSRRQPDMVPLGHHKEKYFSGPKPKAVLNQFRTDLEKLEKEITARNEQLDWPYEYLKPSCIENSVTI
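Purified human 12hLO (150 nM final) in 25 mM Hepes, 0.01% Triton X-100, pH 7.0 was preincubated 15 min at room temperature with compound. Then 40 uM arachidonic acid was added, 30 min. Hydroperoxide was read by Fe-XO absorbance ratio 573/405 nm.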
KB-V1 cytotox = kills drug-selected multidrug resistant KB-V1 cells. KB-V1 MDR cells viability, CellTiter-Glo, 72 h. Potency, µM (titrated, usually from 46.1 µM), usual class: cytotoxic. actives 3.4% (n = 400,000); note: % is set by controls: 0 for no effect and ±100 for the full control effect; nearly all actives have a fitted effect of over 60% in size
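KB-V1, DMEM (no phenol red) + 10% FBS; cpd pin-transferred, titration series; 72 h, 37 degrees C; CellTiter-Glo, luminescence. Data normalized, curve-fit.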
MCF10A rerep = inducers of DNA re-replication in MCF 10A breast cells | MCF 10A DNA re-replication, Hoechst nuclear intensity, 48 h | Potency, µM (doses to about 46.1 µM), without a hit: at the top dose activity, positive = re-replication, most hits filed as activators | actives 2.9% (n = 350,000); note: % of control where 0% means no effect; nearly all actives have a fitted effect of over 50% in size
KB-3-1 tox = kills parental KB-3-1 adenocarcinoma cells; KB-3-1 viability, CellTiter-Glo ATP luminescence, 72 h; actives 1.4% (n = 400,000); Potency, µM (titrated, usually from 46.1 µM), actives largely listed as cytotoxic; AID 1347075; note: % is set by controls: 0 for no effect and ±100 for the full control effect; nearly all actives have a fitted effect of over 60% in size
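Screening of KB-3-1 cells (DMEM, 10% FBS, phenol-red free) ran from lowest to highest compound concentration; after 72 h at 37 °C viability was read luminescently and curves fitted.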
PINK1 modulator = changes PINK1 expression; PINK1 immunofluorescence, high-content cytometry, 24 h; Potency, µM (doses to about 76.6 µM), inactives show top-dose activation (PINK1 increase), hits mostly activators; actives 0.2% (n = 410,000); AID 624263; active = well fitted activation curve with a large enough effect; inconclusive = small, poorly fitted or top-dose-only effect; cell line not stated here; note: % of control where 0% means no effect; nearly all actives have a fitted effect of over 65% in size
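Fluorescence from anti-PINK1 antibody, together with nuclear and cell stains, was scanned on a laser-scanning cytometer. Before staining, stable-line cells were incubated 24 hours with compounds at 5 concentrations; primary antibody 12 h at 10 degrees C.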
Starred values were filed as active, the others as inactive; i = inactive; ? = inconclusive; nt = not tested or not shown; [ ] = dose if it differs, or a comment. Unless noted, calls come from the whole dose curve; as a rule, active = well fitted curve in the direction sought with a large enough effect; inconclusive = small, poorly fitted or top-dose-only effect, or another doubt; inactive = no such curve, though single readings can be large; an effect the other way counts as inactive or inconclusive. Potency is the fitted concentration of half-maximal effect.

SMILES | SW480 rerep | ALOX12 inh | KB-V1 cytotox | MCF10A rerep | KB-3-1 tox | PINK1 modulator
COc1ccc(NC(=O)c2cc3c(N4CCSCC4)nc(C)cn3n2)cc1OC | nt | 2% | nt | nt | nt | nt
Cc1ccc(C)c(NC(=O)c2cc(=O)c3ccccc3o2)c1 | 0% | 10% | 15µM* | ? | i | 4%
O=C(COC(=O)CCC1CCCC1)Nc1ccc(Cl)cc1F | 23µM* | 4% | i | -6% | i | 3%
O=C(CCC1CCCCC1)NNC(=O)c1cnccn1 | 2.9µM* | 4% | ? | ? | i | 2%
Cc1ccc(O)c(C(=O)c2cc(C(=O)NCCc3ccccc3)c(=O)n(CCc3ccccc3)c2)c1 | ? | 23% | i | ? | i | 0%
Cc1oc(-c2cccs2)nc1CC(=O)N(Cc1ccc(C(F)(F)F)cc1)C1CC1 | nt | -8% | nt | nt | nt | nt
Cc1cc(Nc2ccccc2)n(-c2ccccc2)n1 | 3% | -14% | i | 0% | i | 18%
O=C(c1cccc(F)c1)N1CCN(c2nnc3ccc(Cl)cn23)CC1 | nt | 43% | nt | nt | nt | nt
Cc1ccc(N(CC(=O)NCC2CCCO2)S(=O)(=O)c2ccc(C)cc2)cc1 (stereo unspecified) | nt | -24% | nt | nt | nt | nt
O=C(CN1CCN(S(=O)(=O)c2ccc(Br)s2)CC1)NC1CCCCC1 | -2% | 172% | 10µM* | -1% | i | 0%
Cn1c(=O)c2c(nc(NCc3ccco3)n2C/C=C/c2ccccc2)n(C)c1=O | ? | -13% | 3.3µM* | ? | i | -1%
O=C1NC(Cc2ccc(O)cc2)c2nc3cc(F)ccc3c(=O)n2-c2cc(Cl)ccc21 (stereo unspecified) | nt | -12% | nt | nt | nt | nt
Cc1cc(C)cc(NC(=O)CN2CCCN(S(=O)(=O)c3ccc(Br)s3)CC2)c1 | 2% | -15% | 2.9µM* | 12% | ? | -5%[38.3 µM]
COC(=O)c1ccccc1NC(=S)NC(=O)c1cccc2ccccc12 | -3% | 32µM* | i | ? | i | 2%
CC(C)Oc1ccc(Cc2cnc(=S)[nH]c2N)cc1 | -3% | 35µM* | i | 10% | i | 1%
CCCc1c(C(=O)NCCc2ccccc2)nnn1-c1ccc(C)cc1 | nt | -9% | nt | nt | nt | nt
CCc1nnc(NC(=O)CSc2nnc(COc3ccccc3)n2-c2ccc(C)cc2)s1 | 6% | 4% | i | 5% | i | 0%
CC(=O)N1CCN(CC(=O)Nc2cc([N+](=O)[O-])ccc2Cl)CC1 | 2% | -12% | i | 0% | i | 1%
CN1C(=O)C(=O)/C(=C(/O)c2ccc(Br)cc2)C1c1ccc(F)cc1 (stereo unspecified) | -102% | 25µM* | i | -13% | i | 4%
Cc1ccc(C)n1-c1nc(=S)[nH][nH]1 | 2% | 4.5µM* | i | -2% | i | 4%[38.3 µM]
CC(C)(C)C1CCC(OCC(O)CN2CCN(c3ccccn3)CC2)CC1 (stereo unspecified) | 8% | ? | 16µM* | ? | ? | 4%
COCCn1c(C)c(C)c(S(=O)(=O)c2ccc(F)cc2)c1NC(=O)C1CCCO1 (stereo unspecified) | nt | -7% | nt | nt | nt | nt
CCOC(=O)c1sc(-c2ccc(OC)c(OC)c2)cc1NC(=O)c1ccco1 | nt | -28% | nt | nt | nt | nt
COc1cccc(C2C(C(=O)c3cc4ccccc4o3)=C(O)C(=O)N2c2cc(C)on2)c1 (stereo unspecified) | -11% | ? | i | 18µM* | i | 0%
CCC(Sc1nc2cc(OC)c(OC)cc2c(=O)n1Cc1ccco1)C(=O)NCCOC (stereo unspecified) | -13% | -16% | i | 0% | i | nt
